Screening results deposited in PubChem BioAssay by several laboratories.
Ba/F3 V617F tox: reduced viability of JAK2V617F-dependent Ba/F3 cells, primary screen, JAK2V617F inhibitor project, cell-based, Ba/F3 EpoR-JAK2V617F, luminescence; ATP luminescence; inhibition, % at 5.6 µM; 220,000 tested, 1.1% active; AID 1446, 2008;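 active = inhibition above the campaign mean plus 3 SD over all tested compounds, cut at about 24% in these data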;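 note: cytokine-independent growth of Ba/F3 cells driven by EpoR plus mutant JAK2; 0% = DMSO-treated cells and 100% = JAK inhibitor I control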
BaF3 parental: parental Ba/F3 cell viability inhibition, counter-screen for JAK2V617F inhibitor project, murine pro-B, CellTiter-Glo luminescence | 220,000 tested, 1.1% active | CellTiter-Glo ATP luminescence | inhibition, % at 5.6 µM;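 active = inhibition above a per-campaign cutoff, the mean inhibition of all tested compounds plus 3 SD, cut at about 27% in these data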;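 note: 0% = DMSO wells and 100% = JAK Inhibitor I control wells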
IEC-6 cytotox: cytotoxicity in IEC-6 intestinal epithelial cells, primary screen, cytotoxicity control for KLF5 inhibitor project, cell-based, luminescence | IEC-6 cytotoxicity, luminescence viability | 290,000 tested, 0.78% active | inhibition, % at 5 µM | AID 1825, 2009; in the data active = inhibition above about 22%;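 note: 0% = plate median of test compound wells and 100% = cytotoxic reference compound wells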
aSyn UTR inh: MLPCN primary screen, SNCA 5' untranslated region; alpha-synuclein 5'UTR reporter, inhibitor activity; inhibition, % (tested at 7.5 µM); 300,000 tested, 0.82% active; in the data active = inhibition above about 60%; inconclusive = no clear call, values can overlap the other calls;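 note: H4 neuroglioblastoma cells stably carrying SNCA 5'UTR luciferase fusion; 0% = DMSO wells and 100% = positive control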
APP 5UTR inh: inhibitors of APP translation via 5'UTR reporter, primary screen, APP 5'UTR luciferase, SH-SY5Y cells | SH-SY5Y APP 5'UTR-luciferase reporter, luminescence | 190,000 tested, 0.82% active | inhibition, % at 2 µM | AID 1285, 2008;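 active = inhibition above a set limit, derived from the sample mean plus 3 SD, cut at about 45% in these data; inconclusive = one replicate passes the limit while the other fails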
KLF5 inhibitor: KLF5 expression inhibitors, primary screen, DLD-1 cells, luminescence; inhibition, % at 5 µM; DLD-1 KLF5 promoter-luciferase reporter; 290,000 tested, 0.23% active;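 active = inhibition above a per-plate limit of that plate's mean compound inhibition plus 3 SD, cut at about 60% in these data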;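 note: 0% = DMSO wells and 100% = LY294002 at 200 µM; higher means less KLF5 promoter-driven luciferase light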
Starred values were filed as active, the others as inactive; u = inconclusive; x = no result shown. Only some compounds are listed: those with a hit (about 2.2% of all), similar ones and a draw of the others.

SMILES | Ba/F3 V617F tox | BaF3 parental | IEC-6 cytotox | aSyn UTR inh | APP 5UTR inh | KLF5 inhibitor
Cc1ccc(C(=O)N/N=C/c2cn(Cc3ccccc3)c3ccccc23)cn1 | -2.1 | 1.8 | 1.7 | 64.3* | x | -36.9
O=C(N/N=C/c1ccc([N+](=O)[O-])s1)c1cccc(Br)c1 | 5.8 | 9.7 | 12.5 | 67.4* | 23.5 | -1.4
CC(Oc1ccc(Br)cc1)C(=O)N(C)CC(=O)Nc1ccc(N2CCOCC2)cc1 (stereo unspecified) | x | x | x | -24.2 | x | x
NC1=NC(=O)C(Cc2ccc(Br)cc2)S1 (stereo unspecified) | x | x | -5.5 | 11.0 | x | -24.7
N#CCC(=O)N/N=C/c1cn(Cc2ccc(Cl)c(Cl)c2)c2ccccc12 | -3.8 | -5.2 | -1.6 | u | x | 7.7
c1csc(C2Nc3cccc4cccc(c34)N2)c1 | 10.9 | 32.9* | -2.7 | 2.5 | 26.9 | 14.7
CCOC(=O)c1c(-c2ccc(-c3ccccc3)cc2)csc1NC(=O)CNCCN(C)C | x | x | 6.1 | 100.6* | x | -10.4
COc1ccc(-c2csc(NC(=S)NC(=O)/C=C/c3ccco3)n2)cc1Br | -1.4 | 2.9 | -4.0 | 90.7* | x | -5.5
N#CC[n+]1cc(-c2ccc(Cl)cc2)n2c1CCC2 | 0.6 | 4.4 | -2.1 | 2.9 | 17.7 | -0.3
COc1cccc2sc(Nc3nc(-c4ccncc4)cs3)nc12 | 85.4* | 82.5* | 53.7* | 105.0* | 93.7* | 54.2
CCOc1ccc(-c2nc(CSCC(=O)NC3CC3)c(C)o2)cc1 | x | x | 6.1 | 30.5 | x | 28.3
CCN(CC)C1=CC(=[N+]2CCCC2)CC(C)(C)C1 | 73.7* | 63.4* | 6.3 | -4.3 | -1.0 | -15.0
CCCCC(=O)Nc1ccc(N2CCN(C(=O)c3ccco3)CC2)cc1 | x | x | 4.9 | -5.2 | x | 2.4
CCOC(=O)c1c(S(=O)(=O)Nc2ccc(F)cc2Cl)c(C)n(C)c1C | x | x | -5.1 | 10.5 | x | -19.2
O=C(NNc1ccnc2cc(Cl)ccc12)C1CCCCC1 | 25.2* | 35.5* | 9.6 | -1.0 | 17.9 | -22.5
Fc1ccc(NC(=S)Nc2cccnc2)c(F)c1F | -3.2 | 0.1 | 4.1 | -16.1 | -1.2 | -5.8
Cc1ccc(-c2nc(NCCCO)c3ccccc3n2)cc1 | x | x | 4.3 | 20.6 | x | 2.4
Cc1c(N=C/C=C2\N(C)c3ccccc3C2(C)C)c(=O)n(-c2ccccc2)n1C | -5.4 | -1.4 | 1.6 | -29.5 | -19.7 | -4.1
Cc1ccc(C)c(S(=O)(=O)Nc2cc3c4c(c2)CCC(=O)N4CCC3)c1 | x | x | x | 17.6 | x | x
CCCCOc1ccc(C(=O)NNC(=S)NC(=O)CC)cc1 | -1.4 | 7.0 | 3.2 | 85.4* | 56.0* | -11.4
COc1ccc(C2=[N+](C)CCn3cccc32)c(OC)c1 | 76.7* | 67.4* | 7.3 | -6.3 | 2.1 | -3.6
Clc1ccc2[nH]c(-c3ccccc3)cc2c1 | 3.2 | 6.4 | 7.4 | x | -118.8 | -66.4
Cc1cc2ncc(-c3ncc(C(F)(F)F)cc3Cl)cn2n1 | -3.4 | 1.2 | -5.2 | 65.4* | -138.2 | -104.9
CCN1CCN(c2ccc(S(=O)(=O)N3CCCCC3)cc2NC(=O)c2ccc([N+](=O)[O-])o2)CC1 | x | x | x | -31.9 | x | x
O=C(Nc1ncc(Cc2ccc(SC(F)F)cc2)s1)c1ccc(OC(F)F)cc1 | -3.5 | 2.6 | 4.8 | -128.6 | 94.2* | 0.2
SMILES | Ba/F3 V617F tox | BaF3 parental | IEC-6 cytotox | aSyn UTR inh | APP 5UTR inh | KLF5 inhibitor
CCCCCCOc1ccc(/C(N)=N/O)cc1 | 27.0* | 36.8* | 0.4 | -173.1 | -78.2 | -99.9
CC(C)CC(=O)NC(=S)NNC(=O)c1ccc(NC(=O)C2CCCCC2)cc1 | -1.4 | 6.7 | -3.9 | 74.7* | 18.8 | -5.8
COc1ccc(-c2csc(NC(=S)NC(=O)c3ccco3)n2)cc1Br | x | x | -7.8 | 3.9 | x | -39.8
C=CC[N+](C)(C)C/C(Cl)=C(\Cl)c1ccccc1 | 25.6* | 27.3* | 4.4 | 0.6 | 19.4 | -19.1
NC(=O)c1ncn([C@@H]2O[C@H](CO)[C@@H](O)[C@H]2O)n1 | 4.5 | 9.1 | 12.7 | 19.7 | -14.3 | -23.0
O=S(=O)(c1ccc2ccccc2c1)N1CCN(C(=S)Nc2ccc(F)cc2)CC1 | 19.1 | 35.0* | -0.2 | 2.2 | 5.5 | -23.1
CCN(CC)S(=O)(=O)c1ccc(Oc2ccc(S(=O)(=O)N(CC)CC)cc2)cc1 | 33.2* | 40.3* | -1.1 | 13.6 | -0.2 | -18.1
CCOc1ccc(-c2cc(CCCC(=O)NCc3ccco3)no2)cc1 | -1.5 | -1.2 | -0.7 | 72.8* | 40.6 | -9.4
CCOc1cc(CNCCc2ccc(S(N)(=O)=O)cc2)ccc1OCC(=O)NC1CCCCC1 | -2.8 | 2.2 | -2.5 | 7.6 | 65.4* | -13.1
Cc1[nH]c2ccccc2c1NC(=O)CN1CCN(C(=O)c2ccco2)CC1 | 3.9 | 0.1 | 1.3 | -2.0 | x | -11.8
Cc1ccc(C(=O)N/N=C/c2ccc([N+](=O)[O-])s2)cc1 | -1.2 | 1.4 | -1.4 | 107.6* | 70.3* | -33.7
Cc1ccccc1OCCC(=O)OCC(=O)NC1CC1 | x | x | x | -11.8 | x | x
CCCCCCCNC1=CC(=O)CC(c2ccccc2)C1 (stereo unspecified) | 27.8* | 36.4* | -1.4 | -37.3 | -10.9 | -8.3
CCCc1nnc(NC(=O)c2nc(S(=O)(=O)Cc3ccc(C)cc3)ncc2Cl)s1 | x | x | 7.5 | -9.4 | x | -6.8
CN(C)S(=O)(=O)Oc1ccc(C(=O)Nc2ccc([N+](=O)[O-])cc2)cc1 | 1.4 | 1.5 | 11.0 | -5.4 | -44.0 | -8.6
COc1ccccc1/C=N/NC(=O)c1c(-c2ccccc2)noc1C | x | x | -1.1 | 14.9 | x | -6.7
Cc1ccc(-c2nc(CCNC(=O)c3ccco3)cs2)cc1 | x | x | x | 3.3 | x | x
CN(C(=S)NCCN1CCOCC1)C(c1ccccc1)c1ccccc1 | 16.1 | 44.0* | -5.3 | -8.3 | -7.8 | -43.5
CC1CC(=O)NN1C(=O)c1ccccc1 (stereo unspecified) | -1.4 | 0.6 | -5.3 | 9.3 | x | -18.0
CCN(CC)Cc1c(C(=O)N/N=C/c2ccc(C)o2)nnn1-c1nonc1N | x | x | 7.1 | -3.1 | x | 3.9
CC(C)C(OC(=O)c1cccc(S(=O)(=O)NCC(F)(F)F)c1)C(=O)NC(N)=O (stereo unspecified) | 5.2 | 9.2 | 1.1 | 11.1 | 19.2 | -5.5
CCOC(=O)c1nn(-c2ccccc2C)c(=O)cc1OCC(=O)Nc1cccc(OC)c1 | x | x | x | -0.3 | x | x
COc1cccc(N2CCN(C(=O)c3[nH]c(C)c(C(C)=O)c3C)CC2)c1 | 20.9 | 35.2* | 16.5 | -2.2 | 29.2 | 41.0
O=C(N/N=C/c1ccco1)c1ccc(Br)o1 | -4.7 | 96.0* | -1.2 | -22.8 | -2.3 | -51.8
O=C1C(Cl)=C(Nc2ccc3cn[nH]c3c2)C(=O)c2ccccc21 | 98.2* | 107.0* | 100.8* | 100.2* | x | -27.9
CCOc1ccc(NC(=O)CSc2nc(=O)n(CCCN3CCOCC3)c3c2CCC3)cc1 | x | x | x | -3.7 | x | x
